Results as given in the supplement of paper PMC10849652.
About 8,800 targets were measured; listed, in parts, are those with a hit and a random draw of the rest. About 0.5% of all pairs of compound and target were hits. Unmarked numbers belong to inactive results.

Key:
Experiment in all cases: log2 fold change, soluble protein after heating vs DMSO (PISA); higher = thermal stabilisation; K562 lysate, 10 uM; active = over 0.2 and 3.5 SD of the protein, either way, in both replicates (recomputed)
alvocidib = compound: CN1CC[C@H](c2c(O)cc(O)c3c(=O)cc(-c4ccccc4Cl)oc23)[C@H](O)C1 [alvocidib]
How it was run: (§1)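 Log-two fold change in thermal stability relative to solvent controls is reported from duplicates. For each sample, crude K562 extract from dounce-homogenised pellets in PBS pH 7.4 with 1 mM MgCl2, at 1 mg/mL protein, was treated with 10 μM compound for 30 min. Aliquots heated for 3 min across 48°C-58°C were pooled, brought to 0.5% NP-40 at 4°C and cleared at 21,000xg for 90 min. The supernatant was quantified by TMTpro 16plex LC-MS/MS with channel sums equalised.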

Tubastatin A = compound: CN1CCc2c(c3ccccc3n2Cc2ccc(C(=O)NO)cc2)C1 [Tubastatin A]
How it was run: as §1

[1] = compound: CNC(=O)C1=CC=CC=C1NC2=NC(=NC=C2Cl)NC3=C(C=C(C=C3)N4CCOCC4)OC
How it was run: as §1

defactinib = compound: CNC(=O)c1ccc(Nc2ncc(C(F)(F)F)c(NCc3nccnc3N(C)S(C)(=O)=O)n2)cc1 [defactinib]
How it was run: as §1

[2] = compound: CNc1nc(-c2ccc3c(N)n[nH]c3c2)cc(N2C[C@@H](C(=O)NC3CCCCC3)CC[C@H]2C)n1
How it was run: as §1

encorafenib = compound: COC(=O)N[C@@H](C)CNc1nccc(-c2cn(C(C)C)nc2-c2cc(Cl)cc(NS(C)(=O)=O)c2F)n1 [encorafenib]
How it was run: as §1

[3] = compound: COC(=O)[C@H](CCSC)NC(=O)C1=C(C=C(C=C1)NC[C@H](CS)N)C2=CC=CC=C2
How it was run: as §1

alisertib = compound: COc1cc(Nc2ncc3c(n2)-c2ccc(Cl)cc2C(c2c(F)cccc2OC)=NC3)ccc1C(=O)O [alisertib]
How it was run: as §1

[4] = compound: COc1cc2nc(-c3cc(F)ccc3O)nc(N[C@@H]3CNC[C@H]3C(C)(C)O)c2cc1OC
How it was run: as §1

gefitinib = compound: COc1cc2ncnc(Nc3ccc(F)c(Cl)c3)c2cc1OCCCN1CCOCC1 [gefitinib]
How it was run: as §1

Sequence of UniProt Q15746 (Q15746 whole entry, looked up): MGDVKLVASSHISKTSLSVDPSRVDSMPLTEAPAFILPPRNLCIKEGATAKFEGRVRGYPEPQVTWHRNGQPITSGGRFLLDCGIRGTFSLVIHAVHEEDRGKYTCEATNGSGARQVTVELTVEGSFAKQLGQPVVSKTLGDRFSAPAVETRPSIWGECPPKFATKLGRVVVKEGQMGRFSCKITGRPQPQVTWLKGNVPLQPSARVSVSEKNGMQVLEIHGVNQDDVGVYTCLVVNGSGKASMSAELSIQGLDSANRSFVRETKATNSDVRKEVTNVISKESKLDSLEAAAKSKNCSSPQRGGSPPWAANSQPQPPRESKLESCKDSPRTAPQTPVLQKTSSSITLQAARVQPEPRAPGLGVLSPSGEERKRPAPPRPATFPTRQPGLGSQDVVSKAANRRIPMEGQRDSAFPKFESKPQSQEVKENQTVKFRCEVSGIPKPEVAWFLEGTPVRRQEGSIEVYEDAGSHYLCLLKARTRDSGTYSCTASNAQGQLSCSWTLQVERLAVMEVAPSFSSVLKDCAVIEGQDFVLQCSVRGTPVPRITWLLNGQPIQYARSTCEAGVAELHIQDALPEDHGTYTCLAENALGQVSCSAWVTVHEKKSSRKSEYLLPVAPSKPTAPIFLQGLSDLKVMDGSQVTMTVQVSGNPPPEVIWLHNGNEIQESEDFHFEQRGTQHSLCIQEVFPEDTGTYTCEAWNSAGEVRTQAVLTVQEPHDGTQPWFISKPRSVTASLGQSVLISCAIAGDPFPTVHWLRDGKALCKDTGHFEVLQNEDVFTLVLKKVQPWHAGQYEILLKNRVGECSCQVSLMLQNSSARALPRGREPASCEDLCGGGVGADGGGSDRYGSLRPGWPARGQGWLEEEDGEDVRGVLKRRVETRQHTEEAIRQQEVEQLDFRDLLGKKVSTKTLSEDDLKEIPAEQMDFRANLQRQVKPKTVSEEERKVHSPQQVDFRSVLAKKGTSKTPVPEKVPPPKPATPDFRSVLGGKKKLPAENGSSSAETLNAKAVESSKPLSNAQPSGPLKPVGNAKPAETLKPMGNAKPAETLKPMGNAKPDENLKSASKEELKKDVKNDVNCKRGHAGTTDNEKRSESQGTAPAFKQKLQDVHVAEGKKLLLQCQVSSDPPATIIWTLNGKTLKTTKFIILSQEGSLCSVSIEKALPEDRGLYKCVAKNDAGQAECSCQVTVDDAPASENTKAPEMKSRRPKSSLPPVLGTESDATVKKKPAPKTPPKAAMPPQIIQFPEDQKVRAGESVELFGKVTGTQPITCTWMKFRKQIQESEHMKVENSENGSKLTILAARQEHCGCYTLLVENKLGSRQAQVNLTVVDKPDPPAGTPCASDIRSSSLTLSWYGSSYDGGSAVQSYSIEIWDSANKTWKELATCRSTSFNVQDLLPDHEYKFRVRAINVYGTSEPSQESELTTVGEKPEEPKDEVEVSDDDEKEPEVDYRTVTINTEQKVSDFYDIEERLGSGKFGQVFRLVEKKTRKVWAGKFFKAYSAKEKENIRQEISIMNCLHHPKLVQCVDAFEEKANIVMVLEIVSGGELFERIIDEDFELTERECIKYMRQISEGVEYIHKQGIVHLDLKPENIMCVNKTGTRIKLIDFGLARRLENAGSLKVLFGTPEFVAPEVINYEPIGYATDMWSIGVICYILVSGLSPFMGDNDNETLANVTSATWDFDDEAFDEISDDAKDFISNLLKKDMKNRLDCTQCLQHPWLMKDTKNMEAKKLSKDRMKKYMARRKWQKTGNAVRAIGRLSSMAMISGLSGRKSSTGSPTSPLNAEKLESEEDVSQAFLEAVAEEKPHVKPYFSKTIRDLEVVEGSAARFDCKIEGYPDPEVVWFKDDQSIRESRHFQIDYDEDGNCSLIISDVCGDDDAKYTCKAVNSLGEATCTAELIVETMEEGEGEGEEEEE
Sequence of UniProt Q9UK39 (Q9UK39 whole entry, looked up): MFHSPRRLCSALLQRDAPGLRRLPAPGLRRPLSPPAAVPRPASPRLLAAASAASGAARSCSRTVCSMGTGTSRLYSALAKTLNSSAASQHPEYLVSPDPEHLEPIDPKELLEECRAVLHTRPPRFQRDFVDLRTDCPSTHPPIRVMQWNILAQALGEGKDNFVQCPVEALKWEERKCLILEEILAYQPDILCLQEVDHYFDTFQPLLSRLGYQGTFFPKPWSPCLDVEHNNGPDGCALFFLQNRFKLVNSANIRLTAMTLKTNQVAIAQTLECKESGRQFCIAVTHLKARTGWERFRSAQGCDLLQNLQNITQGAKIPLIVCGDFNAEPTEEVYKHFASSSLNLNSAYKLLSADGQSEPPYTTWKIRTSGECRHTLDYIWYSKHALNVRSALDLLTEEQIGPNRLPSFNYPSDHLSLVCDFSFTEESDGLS
Sequence of UniProt P35749 (P35749 whole entry, looked up): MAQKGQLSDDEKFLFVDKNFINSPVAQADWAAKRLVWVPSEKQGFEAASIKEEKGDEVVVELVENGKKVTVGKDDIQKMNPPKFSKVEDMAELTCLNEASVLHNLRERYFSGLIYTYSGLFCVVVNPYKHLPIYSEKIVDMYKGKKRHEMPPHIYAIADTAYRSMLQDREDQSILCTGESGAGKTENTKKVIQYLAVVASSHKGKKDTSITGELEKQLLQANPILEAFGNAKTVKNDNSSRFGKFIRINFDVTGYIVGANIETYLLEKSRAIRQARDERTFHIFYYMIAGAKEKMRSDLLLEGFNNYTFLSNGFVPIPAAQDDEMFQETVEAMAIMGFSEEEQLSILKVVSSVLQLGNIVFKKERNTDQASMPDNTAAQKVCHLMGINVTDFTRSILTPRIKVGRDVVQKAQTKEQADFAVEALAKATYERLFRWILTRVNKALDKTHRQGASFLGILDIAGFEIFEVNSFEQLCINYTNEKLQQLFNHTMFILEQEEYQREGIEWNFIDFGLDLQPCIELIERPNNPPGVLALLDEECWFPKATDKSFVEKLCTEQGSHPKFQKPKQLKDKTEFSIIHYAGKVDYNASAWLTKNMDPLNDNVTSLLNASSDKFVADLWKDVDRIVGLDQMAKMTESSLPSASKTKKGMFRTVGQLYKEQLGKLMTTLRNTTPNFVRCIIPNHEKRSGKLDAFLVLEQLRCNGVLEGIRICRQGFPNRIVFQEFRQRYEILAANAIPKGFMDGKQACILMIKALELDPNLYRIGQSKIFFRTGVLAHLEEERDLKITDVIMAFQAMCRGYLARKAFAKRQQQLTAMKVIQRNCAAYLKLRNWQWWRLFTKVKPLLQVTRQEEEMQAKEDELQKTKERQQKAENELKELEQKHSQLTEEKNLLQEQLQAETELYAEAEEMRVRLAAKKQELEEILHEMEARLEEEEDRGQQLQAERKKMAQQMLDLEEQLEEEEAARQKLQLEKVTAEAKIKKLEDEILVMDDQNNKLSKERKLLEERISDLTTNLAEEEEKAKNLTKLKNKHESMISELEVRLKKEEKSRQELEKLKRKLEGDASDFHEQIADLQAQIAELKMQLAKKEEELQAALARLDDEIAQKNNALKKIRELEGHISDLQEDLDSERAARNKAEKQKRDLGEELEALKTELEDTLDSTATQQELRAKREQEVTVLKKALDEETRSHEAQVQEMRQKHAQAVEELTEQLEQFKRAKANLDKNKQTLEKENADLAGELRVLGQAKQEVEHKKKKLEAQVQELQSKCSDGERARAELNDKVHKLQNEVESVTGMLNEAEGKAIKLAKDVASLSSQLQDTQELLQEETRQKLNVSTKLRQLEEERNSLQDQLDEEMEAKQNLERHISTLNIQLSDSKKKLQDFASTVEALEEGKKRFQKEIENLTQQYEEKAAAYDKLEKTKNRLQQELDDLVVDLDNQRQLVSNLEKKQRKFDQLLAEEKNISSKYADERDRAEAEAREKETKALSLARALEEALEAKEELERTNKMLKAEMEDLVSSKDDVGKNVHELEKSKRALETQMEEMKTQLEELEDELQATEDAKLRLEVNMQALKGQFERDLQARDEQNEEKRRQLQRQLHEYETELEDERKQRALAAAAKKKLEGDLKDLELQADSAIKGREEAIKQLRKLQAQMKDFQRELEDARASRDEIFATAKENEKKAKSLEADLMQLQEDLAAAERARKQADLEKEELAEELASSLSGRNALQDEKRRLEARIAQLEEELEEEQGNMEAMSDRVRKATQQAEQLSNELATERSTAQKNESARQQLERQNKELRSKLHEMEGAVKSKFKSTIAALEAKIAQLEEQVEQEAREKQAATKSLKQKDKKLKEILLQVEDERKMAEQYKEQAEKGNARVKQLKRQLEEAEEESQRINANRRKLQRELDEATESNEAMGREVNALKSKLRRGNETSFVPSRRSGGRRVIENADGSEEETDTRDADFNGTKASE
Sequence of UniProt Q9BSD7 (Q9BSD7 whole entry, looked up): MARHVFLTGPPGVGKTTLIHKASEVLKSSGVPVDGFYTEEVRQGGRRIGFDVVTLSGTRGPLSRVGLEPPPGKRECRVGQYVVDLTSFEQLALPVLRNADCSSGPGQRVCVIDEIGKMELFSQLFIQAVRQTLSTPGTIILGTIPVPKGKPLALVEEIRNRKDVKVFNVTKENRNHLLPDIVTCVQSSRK
Sequence of UniProt Q99836 (Q99836 whole entry, looked up): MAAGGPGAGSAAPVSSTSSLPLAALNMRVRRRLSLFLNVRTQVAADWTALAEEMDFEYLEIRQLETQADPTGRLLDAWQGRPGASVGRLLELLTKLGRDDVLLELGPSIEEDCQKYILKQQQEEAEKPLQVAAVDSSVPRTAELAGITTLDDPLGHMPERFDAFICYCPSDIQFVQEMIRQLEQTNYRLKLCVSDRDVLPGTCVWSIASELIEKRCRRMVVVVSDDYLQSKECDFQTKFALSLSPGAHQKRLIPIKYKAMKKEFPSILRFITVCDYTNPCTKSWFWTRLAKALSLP
Sequence of UniProt Q15843 (Q15843 whole entry, looked up): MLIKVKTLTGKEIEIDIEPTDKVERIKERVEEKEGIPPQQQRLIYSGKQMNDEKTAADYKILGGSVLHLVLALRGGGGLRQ
Sequence of UniProt O75607 (O75607 whole entry, looked up): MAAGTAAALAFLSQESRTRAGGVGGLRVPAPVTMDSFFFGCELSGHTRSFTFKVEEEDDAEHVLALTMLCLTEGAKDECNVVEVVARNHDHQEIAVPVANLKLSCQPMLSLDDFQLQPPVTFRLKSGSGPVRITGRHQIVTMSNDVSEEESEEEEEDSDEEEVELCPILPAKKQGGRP

Row | Target | log2 fold change (alvocidib) | log2 fold change (Tubastatin A) | log2 fold change [1] | log2 fold change (defactinib) | log2 fold change [2] | log2 fold change (encorafenib) | log2 fold change [3] | log2 fold change (alisertib) | log2 fold change [4] | log2 fold change (gefitinib)
1 | MYD88 isoform 6 (UniProt Q99836) | 0 | -0.216 | -0.006 | 0.013 | 0.001 | 0.003 | -0.003 | 0.021 | -0.005 | -0.039
2 | NUP188 (UniProt Q5SRE5) | 0.004 | -0.049 | -0.018 | 0.038 | -0.016 | -0.045 | 0.043 | -0.007 | 0.025 | 0.011
3 | NCOR1 (UniProt O75376) | -0.028 | -0.027 | 0.018 | 0.06 | 0.021 | 0.015 | -0.007 | 0.01 | 0.018 | -0.019
4 | NUDT4 isoform 2 (UniProt Q9NZJ9) | -0.001 | -0.101 | 0.01 | -0.07 | 0.073 | 0.025 | -0.129 | 0.012 | 0.003 | -0.023
5 | NTPCR (UniProt Q9BSD7) | 0.007 | -0.163 | 0.055 | 0.009 | 0.027 | 0.005 | -0.007 | 0.007 | 0.058 | -0.057
6 | OLA1 (UniProt Q9NTK5) | -0.002 | -0.095 | 0.019 | -0.029 | -0.02 | 0.008 | -0.004 | 0.017 | 0.011 | -0.026
7 | NCAPH (UniProt Q15003) | 0.007 | -0.089 | 0.008 | 0.015 | 0.023 | 0.013 | 0.063 | 0.015 | 0.018 | 0.006
8 | ORC3 isoform 2 (UniProt Q9UBD5) | 0.006 | -0.155 | 0.007 | 0.022 | 0.035 | 0.02 | 0.15 | 0.001 | -0.009 | -0.019
9 | NUP133 (UniProt Q8WUM0) | -0.08 | -0.111 | -0.007 | 0.035 | -0.028 | 0.039 | 0.002 | -0.009 | 0.011 | -0.003
10 | MYH11 isoform 2 (UniProt P35749) | -0.042 | -0.069 | -0.028 | -0.083 | 0.031 | -0.002 | 0.07 | 0.002 | -0.005 | 0.031
11 | MVB12A (UniProt Q96EY5) | -0.019 | -0.221 | -0.009 | 0.056 | 0.037 | -0.015 | -0.012 | -0.011 | -0.035 | -0.055
12 | NPM3 (UniProt O75607) | -0.04 | 0.015 | -0.017 | 0.062 | 0.011 | 0.012 | 0.028 | -0.002 | 0.023 | -0.015
13 | MTA1 (UniProt Q13330) | 0.007 | -0.045 | 0.013 | 0.008 | -0.01 | -0.005 | 0.098 | -0.026 | 0.023 | -0.023
14 | NUF2 (UniProt Q9BZD4) | 0 | -0.13 | 0.03 | 0.021 | -0.007 | 0.027 | 0.264 (active) | -0.012 | 0.013 | -0.033
15 | NACC1 (UniProt Q96RE7) | -0.02 | -0.086 | 0.002 | -0.01 | 0.016 | 0.022 | 0.024 | 0.018 | -0.012 | -0.019
16 | MSI2 (UniProt Q96DH6) | 0.035 | -0.082 | -0.04 | 0.076 | -0.012 | 0.144 | -0.023 | 0.026 | -0.012 | -0.031

Row | Target | log2 fold change (alvocidib) | log2 fold change (Tubastatin A) | log2 fold change [1] | log2 fold change (defactinib) | log2 fold change [2] | log2 fold change (encorafenib) | log2 fold change [3] | log2 fold change (alisertib) | log2 fold change [4] | log2 fold change (gefitinib)
17 | NELFCD (UniProt Q8IXH7) | 0.015 | -0.148 | 0.047 | 0.041 | -0.055 | 0 | 0.073 | 0.023 | -0.006 | -0.009
18 | NEDD8 (UniProt Q15843) | 0.169 | 0.132 | 0.083 | 0.019 | 0.037 | 0.015 | -0.062 | 0.021 | -0.03 | -0.148
19 | OGT (UniProt O15294) | 0.045 | -0.129 | 0.054 | 0.018 | 0.019 | 0.043 | 0.121 | 0.01 | 0.007 | -0.015
20 | NMRAL1 (UniProt Q9HBL8) | 0 | 0.036 | -0.044 | -0.003 | 0.026 | -0.003 | 0.406 (active) | 0.021 | 0.001 | -0.002
21 | MYO10 (UniProt Q9HD67) | 0.048 | 0.211 | -0.012 | -0.106 |  |  |  | 0.021 |  | 0.087
22 | NUDT5 (UniProt Q9UKK9) | -0.137 | 0.052 | -0.01 | 0.072 | -0.018 | 0.034 | 0.006 | 0.004 | 0.003 | -0.002
23 | NOCT (UniProt Q9UK39) |  | 0.012 | 0.159 |  | 0.042 | 0.046 | -0.01 | 0.009 | -0.144 | -0.088
24 | NUDT6 (UniProt P53370) |  | 0.042 | 0.154 | -0.002 | -0.024 | -0.021 | -0.015 |  |  | 
25 | MYH6 (UniProt P13533) |  | 0.142 | -0.06 |  |  | -0.048 | 0.082 |  | 0.206 | 
26 | MYLK (UniProt Q15746) | 0.097 |  |  | 0.128 |  | 0.154 | -0.008 | -0.001 | -0.109 | 0.071
27 | NTMT1 (UniProt S4R338) |  |  |  |  |  |  |  |  | 0.045 | 
28 | MUC5AC (UniProt P98088) |  | -0.03 |  |  |  |  |  | -0.233 |  | 0.013
29 | NUMB isoform 2 (UniProt P49757) |  | -0.112 |  |  | 0.158 |  |  | 0.092 |  | -0.277
30 | P2RY1 (UniProt P47900) | -0.025 | 0.06 | -0.077 |  | -0.013 | 0.054 | 0.057 |  | -0.068 | 
31 | NCOR2 (UniProt C9J0Q5) | 0.024 | -0.035 | -0.013 | 0.045 | -0.001 | -0.002 | 0.006 | 0.036 | 0.017 | 0.049
